# Source: publication PMC4336329 (PLoS ONE, 2015)
# Hit rate of the full screen: of about 310,000 compounds, about 14,000 (4.5%) showed an effect of 50% or more. Effects have a minus sign here. The sample as a whole holds a higher share of strong results than the screen did.
# Target: human ether-à-go-go-related gene (hERG) potassium channel (human, UniProt Q12809)
# Assay: primary screen, population patch clamp on CHO cells stably expressing hERG; higher = less effect of the substance
# Procedure: Briefly, Chinese hamster ovary (CHO) cells stably expressing the hERG channel were dislodged from tissue culture flasks and dispensed into PPC plates. […] During the recording, background leak currents were estimated by a 100 ms step to -80 mV from an initial holding potential of -70 mV and subtracted from the subsequent current measurement. The campaign was conducted in two phases using slight differences in recording protocol. In the first phase, the initial voltage pulse used a 100 ms step to -30 mV from a holding potential of -70 mV, a 2 s conditioning step to +25 mV, and a 2 s test step to -30 mV. During the second phase of the screen, the potential during the conditioning step was raised to +45 mV. In both phases of the campaign, a secondary voltage pulse was applied using the same parameters as the second phase initial pulse. The initial and secondary pulses were applied in the absence of compound, and upon application of 1 μM and 10 μM test concentrations. […]
# 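Further: peak tail current of the secondary pulse compared with the same well before compound.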
# human ether-à-go-go-related gene (hERG) potassium channel, sequence (Q12809 whole entry, looked up): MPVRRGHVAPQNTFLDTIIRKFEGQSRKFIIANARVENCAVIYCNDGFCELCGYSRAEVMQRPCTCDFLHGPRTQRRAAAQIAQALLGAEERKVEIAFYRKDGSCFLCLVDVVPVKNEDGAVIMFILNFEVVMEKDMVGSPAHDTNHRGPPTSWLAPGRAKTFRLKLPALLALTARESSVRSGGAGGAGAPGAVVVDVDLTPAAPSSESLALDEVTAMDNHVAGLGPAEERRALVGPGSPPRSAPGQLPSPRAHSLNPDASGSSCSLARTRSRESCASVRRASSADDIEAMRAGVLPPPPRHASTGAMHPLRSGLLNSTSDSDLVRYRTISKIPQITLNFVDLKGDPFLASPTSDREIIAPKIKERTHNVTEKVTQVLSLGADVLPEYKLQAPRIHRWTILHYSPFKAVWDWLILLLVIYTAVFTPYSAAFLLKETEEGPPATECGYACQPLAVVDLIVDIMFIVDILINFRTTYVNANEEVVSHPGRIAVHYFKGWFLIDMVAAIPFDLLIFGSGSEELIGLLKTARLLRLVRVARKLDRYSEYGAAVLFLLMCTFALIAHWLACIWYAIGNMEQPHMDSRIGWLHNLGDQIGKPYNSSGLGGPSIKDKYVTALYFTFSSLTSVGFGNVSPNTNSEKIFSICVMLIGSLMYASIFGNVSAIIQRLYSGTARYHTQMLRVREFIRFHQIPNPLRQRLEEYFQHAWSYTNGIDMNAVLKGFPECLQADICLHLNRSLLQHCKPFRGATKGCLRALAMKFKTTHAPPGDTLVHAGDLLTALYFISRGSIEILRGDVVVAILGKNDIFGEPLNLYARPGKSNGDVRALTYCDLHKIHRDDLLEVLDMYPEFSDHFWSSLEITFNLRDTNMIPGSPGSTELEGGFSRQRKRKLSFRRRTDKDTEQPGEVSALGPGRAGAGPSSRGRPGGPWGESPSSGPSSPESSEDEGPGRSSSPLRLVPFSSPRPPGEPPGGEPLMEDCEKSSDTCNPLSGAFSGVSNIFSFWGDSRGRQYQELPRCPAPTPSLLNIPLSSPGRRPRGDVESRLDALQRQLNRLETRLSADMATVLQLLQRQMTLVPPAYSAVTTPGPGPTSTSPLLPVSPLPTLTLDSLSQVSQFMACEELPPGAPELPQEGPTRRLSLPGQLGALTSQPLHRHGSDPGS
row,SMILES,"hERG current change (%, negative = inhibition) at 10uM [%]"
1,CC(=O)Nc1ccc(NS(=O)(=O)c2ccc3c(c2)oc(=O)n3C)cc1,20.2
2,Cc1nn(C)c(C)c1/C=C(/C(=O)C(C)(C)C)n1cncn1,28.5
3,Cc1ccc(NC(=O)CSc2nnc(-c3cnccn3)n2Cc2ccco2)cc1,-21.3
4,CCCCOC(=O)Nc1nc2ccc([N+](=O)[O-])cc2s1,15.1
5,CC1CCN(CC(C)CNC(=O)c2cc(-c3ccccn3)nc3ccccc23)CC1 (stereo not shown),-62.5
6,CSc1ccccc1OCc1cc(C(=O)NCC(C)(C)N2CCOCC2)no1,-93
7,CCOC(=O)c1c(NC(=O)C(NCCN(C)C)c2ccccc2)sc2c1CCCC2 (stereo not shown),-73.2
8,O=C(NCCc1ccccc1)c1ccc(-n2cnnn2)cc1,-4.78
9,S=C(c1ccc(Br)cc1)N1CCN(Cc2ccccc2)CC1,-36.3
10,CCOC(=O)CSc1nnc(-c2ccccc2)o1,7.66
11,Cc1ccc(C(=O)OCc2cn(-c3ccccc3)nn2)cc1,-7.92
12,CCN(CC)CCN(C(=O)Cn1nnc(-c2ccc(C)o2)n1)C(C(=O)NC(C)(C)C)c1cccs1 (stereo not shown),-41.6
13,CC(C)NC(=O)[C@@H]1CSC2c3ccccc3C(=O)N21 (stereo partly shown),12.7
14,CCN(CC)CC#CCC(OC)(c1ccccc1)c1ccccc1.Cl,-32.5
15,COc1ccc(/C=C(/NC(=O)c2ccccc2)C(=O)NC(Cc2c[nH]c3ccccc23)C(=O)O)cc1 (stereo not shown),14.5
16,CCCSC1=C(C#N)C(c2cccs2)CC(=O)N1 (stereo not shown),3.24
17,c1ccc(CCCc2nc(-c3ccccn3)no2)cc1,-7.53
18,C=CCn1c(SCC(=O)N2CCc3ccccc3C2)nc2ccccc2c1=O,-61.5
19,CC(C)(C)c1ccc(/C=C2/SC(N3CCCC3)=NC2=O)cc1,-51.1
20,C=CCN(CC(=O)NCc1ccc(OC)cc1)C(=O)c1csnn1,-16.7
21,CCOC(=O)c1sc2nc(C)nc(N3CCN(c4ncccn4)CC3)c2c1C,1.82
22,COc1cc2ccccc2cc1C(=O)Nc1nnc(-c2ccncc2)o1,-52.3
23,O=C(CCc1ccccc1)Nc1ccnn1C1CCN(Cc2ccc(OCCO)cc2)CC1,-65.3

row,SMILES,"hERG current change (%, negative = inhibition) at 10uM [%]"
1,CCOc1ccc(NC(=O)CCN2C(=O)CSc3ccccc32)cc1,-25.3
2,COc1ccccc1NS(=O)(=O)c1cc(C(=O)NCC(c2ccco2)N2CCCCC2)ccc1C (stereo not shown),-48.6
3,COc1cc2c(cc1OC)CN(Cc1ccc(OC)c(C)c1OC)CC2,-43.6
4,COCC(=O)N1CCc2ccc(NC(=O)c3ccc(C(F)(F)F)cc3)cc2C1,-38.3
5,O=c1c2ccccc2nc(SCc2ccccc2)n1CC1CCCO1 (stereo not shown),-6.67
6,CSCCC(NC(=O)c1cc(S(=O)(=O)N2CCOCC2)ccc1F)c1nc2ccccc2[nH]1 (stereo not shown),-5.27
7,CC1CCCN(C(=O)Nc2ccc(Br)cc2Cl)C1 (stereo not shown),-16.4
8,CC(=O)N1CCc2cc(Br)cc(S(=O)(=O)NCCCN3CCC(C)CC3)c21,-16.8
9,Fc1ccc(OCCOCCN2CCNCC2)cc1.O=C(O)C(=O)O,6.98
10,CS(=O)(=O)N1CCN(c2ccccc2NC(=O)c2ccc3ccccc3c2)CC1,-8.76
11,CC(=O)Nc1ccc(S(=O)(=O)N(C)c2ccccc2)cc1,0.318
12,COc1ccc(C2=Nn3c(nnc3-c3ccccn3)SC2)cc1,-34.3
13,CN(c1ccc(C(=O)N2CCCCC2)cc1)S(=O)(=O)c1ccccc1,-10.8
14,COc1ccc(S(=O)(=O)NCCc2cc3ccc(C)c(C)c3[nH]c2=O)cc1,17.2
15,NC(=O)Cc1nc2scc(-c3ccccc3)c2c(=O)[nH]1,37.9
16,O=C(O)C(=O)O.c1ccc(COc2ccc(OCCN3CCCC3)cc2)cc1,-60.3
17,COc1ccc2c(c1)CC/C2=N\NC(=O)c1ccccc1,-3.69
18,CC(=O)CCC(=O)N1CCCC(CNC(=O)c2ccc(-c3ccccc3)cc2)C1 (stereo not shown),-13.8
19,Cc1ccc(C(=O)N(C)CCOc2ccccc2)cc1S(=O)(=O)N1CCCCC1,-51.4
20,CC(C)CCNC(=O)c1ccc(Cl)c(N)c1,18.9
21,COC(=O)C1=C(N)Oc2cc(C)n(Cc3ccco3)c(=O)c2C1c1cccc(Cl)c1 (stereo not shown),-5.24
22,COCCNC(=S)N1CCN(c2cccc(C(F)(F)F)c2)CC1,-12.2
23,CN(C)/C=N/c1ncn(-c2ncc(C(F)(F)F)cc2Cl)n1,17.5

row,SMILES,"hERG current change (%, negative = inhibition) at 10uM [%]"
1,COC(=O)c1ccc(NC(=S)NC2CCc3ccccc32)cc1 (stereo not shown),-13.9
2,CCNC(=O)/C(=C/c1cccc([N+](=O)[O-])c1)NC(=O)c1ccc(C)cc1,-58.1
3,N#CCc1nc(CSc2nc3ccccc3s2)cs1,-2.16
4,COc1cccc(CN2CCN(c3cccc(C(F)(F)F)c3)CC2)c1OC,-23.9
5,Cc1ccc(OCc2nc(-c3ccccn3)no2)c(Br)c1,-22.5
6,CCOC(=O)N1CCN(C(=O)c2cc3cc(C)ccc3[nH]2)CC1,-7.43
7,NS(=O)(=O)c1ccc(NCc2cc(Cl)ccc2OCc2ccccc2F)cc1,-2.13
8,CCCCCOc1ccc(NC(=O)C(=O)NCCCn2ccnc2)cc1,2
9,CCN(CC(=O)NC(c1ccccc1)c1ccccc1)Cc1nc2ccccc2c(=O)[nH]1,-32.4
10,CCn1c(SCC(=O)Nc2ccc3c(c2)OCO3)nc2c1c(=O)n(C)c(=O)n2C,-0.539
11,Cn1c(=O)c2c(nc(CN3CCOCC3)n2CCN2CCOCC2)n(C)c1=O,3.09
12,COc1ccc(OCC(=O)Nc2ccc3c(c2)nc(CCN2CCC(C)CC2)n3C)cc1,-75.4
13,CCCn1cc([C@@H]2C[C@H]3CN(Cc4cccc(Cl)c4)C(=O)[C@]34CCCN24)c(C)n1,-67.3
14,CSc1nnc2c3cc(C)ccc3n(Cc3ccccc3)c2n1,2.55
15,CC(=O)NS(=O)(=O)c1ccc(N/C(N)=N/c2nc(C)cc(C)n2)cc1,13.3
16,COc1ccc(Cl)cc1NC(=O)C(C)N1CCc2ccccc21 (stereo not shown),23.9
17,CCc1ccc(NC(=O)c2sccc2-n2cccc2)cc1,-7.29
18,c1coc(CNc2c3c(nc4ccccc24)CCC3)c1,-78.7
19,CC(C)CNS(=O)(=O)c1ccc(CCC(=O)N2CCCC2)cc1,24.4
20,CCOC(=O)C1C(=O)CC(C)(O)C(C(=O)OCC)C1c1ccc([N+](=O)[O-])cc1 (stereo not shown),-8.06
21,CC1CN(CC(O)COC(c2ccc(Cl)cc2)c2ccc(Cl)cc2)CC(C)O1.Cl (stereo not shown),-71.9
22,COC(=O)/C(=C\C=C\c1ccccc1)NC(=O)c1ccccc1,8.85
23,Cc1ccc(CNc2nc(-c3cccs3)nc3ccccc23)cc1,12.1

row,SMILES,"hERG current change (%, negative = inhibition) at 10uM [%]"
1,COc1ccc2[nH]c3c(c2c1)CCN1C(=O)N([C@@H](C)C(=O)NCc2ccco2)C(=O)[C@]31C,-53.8
2,CCn1ncc(/C=C2/SC(=S)NC2=O)c1C,23.6
3,O=C(c1ccccc1Oc1ccc(C(F)(F)F)cc1[N+](=O)[O-])N1CCOCC1,1.22
4,COc1ccc2c(CC(=O)Nc3cccc(S(=O)(=O)N4CCOCC4)c3)coc2c1,-32.4
5,CC(C)Oc1ccc(CN2CCC(n3nccc3NC(=O)CCc3ccccc3)CC2)cc1,-82.3
6,CC(C)N1CC(O)=C(c2ccccc2)C1=N,-0.355
7,Cc1cccc(N/C=C/C(=C(C#N)C#N)N(C)C)c1,-24.5
8,C=CCSc1nsc(NC(=O)Nc2ccc(F)cc2)n1,22.1
9,Cc1ccn2cc(-c3cccc(NC(=O)C(C)C)c3)nc2c1,3.3
10,O=C(C1CCC1)N(CCc1ccccc1)Cc1nc2ccccc2c(=O)[nH]1,-4.04
11,Cl.NC(=NCCc1ccccc1)c1cccc([N+](=O)[O-])c1,-57.7
12,CC(=O)N1CCN(c2ccc(NC(=O)c3ccc(C(C)(C)C)cc3)cc2)CC1,0.16
13,Cc1ccc(CNC(=O)CCN2C(=O)[C@@H]3Cc4ccccc4CN3C2=O)cc1,-40.5
14,O=c1[nH]c(=S)n(CCC2=CCCCC2)c(O)c1/C=N/Nc1ccccc1,-7.83
15,S=C(NCC(c1ccco1)N1CCCC1)Nc1ccccc1 (stereo not shown),-28.9
16,Cn1cc(CN2CCC(n3nccc3NC(=O)CCc3ccccc3)CC2)cn1,16
17,CCOc1ccc(NC(=O)CSc2nc(=O)n(CCN3CCOCC3)c3c2CCCC3)cc1,-28.1
18,Nn1c(SCc2c(F)cccc2F)nnc1-c1ccccn1,2.69
19,Cc1c(C(=O)OC(C)CCN(C)C)oc2ccccc12.Cl (stereo not shown),-42.8
20,OC(CNCc1ccccc1)(c1ccc(F)cc1)c1ccc(F)cc1,-38.1
21,COc1ccc(S(=O)(=O)Oc2ccc(C(=S)N3CCOCC3)cc2OC)cc1,-0.365
22,C[C@@H](CO)NC(=O)c1ccc2c3n(nc2c1)-c1ccc(Cl)cc1CO3,-1.96
